Sampled rows, rich in hits. Any-hit rate of the full collection: about 1.5%.
DAGLB inh = DAGLB lipase inhibitors, primary screen, biochemical, fluorescence, HTS; Diacylglycerol lipase-beta (Homo sapiens), Q8NCG7; HEK293T DAGLB membrane lysate, EnzChek fluorogenic substrate; inhibition, % at 5.17 µM; 340,000 compounds, 0.059% hits; in the data active = inhibition above about 34%;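 also: 0% = enzyme with vehicle and 100% = wells lacking enzyme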
Target sequence (Q8NCG7 whole entry, looked up): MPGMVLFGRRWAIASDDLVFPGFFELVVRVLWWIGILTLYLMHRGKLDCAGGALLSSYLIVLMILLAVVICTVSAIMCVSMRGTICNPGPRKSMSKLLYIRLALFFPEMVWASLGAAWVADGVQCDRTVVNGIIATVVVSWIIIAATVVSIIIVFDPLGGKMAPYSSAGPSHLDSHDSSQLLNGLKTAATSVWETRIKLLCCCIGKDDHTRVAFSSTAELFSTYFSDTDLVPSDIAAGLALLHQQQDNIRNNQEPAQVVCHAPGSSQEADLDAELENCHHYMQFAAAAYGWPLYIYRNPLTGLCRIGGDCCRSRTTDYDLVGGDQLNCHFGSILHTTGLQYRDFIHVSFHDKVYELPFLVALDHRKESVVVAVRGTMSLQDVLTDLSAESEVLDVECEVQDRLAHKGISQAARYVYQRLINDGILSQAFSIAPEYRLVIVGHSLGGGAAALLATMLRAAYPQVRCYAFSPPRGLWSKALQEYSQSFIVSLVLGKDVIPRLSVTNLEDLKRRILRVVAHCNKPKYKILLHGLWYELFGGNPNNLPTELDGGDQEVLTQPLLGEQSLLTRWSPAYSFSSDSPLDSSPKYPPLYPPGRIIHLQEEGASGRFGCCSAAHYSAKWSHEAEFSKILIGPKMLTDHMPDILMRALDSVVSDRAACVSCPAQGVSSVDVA
ABCB6 inh MLPCN = ABCB6 transporter inhibitors, primary screen, K562-ABCB6 cells, flow cytometry, MLPCN library; ATP-binding cassette sub-family B member 6 (Homo sapiens), Q9NP58; K562-ABCB6 porphyrin accumulation, 1 h; hits give low values; fluorescence ratio to DMSO, % at 10 µM; 360,000 compounds, 0.19% hits;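 active = fluorescence ratio to DMSO below 75%, the collection mean minus 3 SD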;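 also: signal is porphyrin accumulated inside mitochondria; 100% equals median channel fluorescence of DMSO control wells; lower ratio means ABCB6 inhibition with less porphyrin fluorescence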
iPSC survival up = enhancers of single-cell hiPSC survival, primary screen, ATPlite luminescence; 100% = ROCK inhibitor wells, 0% = DMSO; AID 602274, 2012; survival enhancement, % at 20 µM; 360,000 compounds, 0.044% hits; in the data active = survival enhancement above about 18%;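 also: cells exposed to compounds for 16 hours before the ATP read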
TMEM16A inh = TMEM16A chloride channel inhibitors, primary screen, cell-based, HTS. Anoctamin-1 (Mus musculus), Q8BHY3. HEK293 TMEM16A/YFP iodide influx fluorescence, ionomycin. normalized B-score (activity score, 25-100; higher = stronger inhibition) at 10 µM. 310,000 compounds, 1.2% hits;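 active = ratio plate-corrected score three or more library SD toward inhibition, starting fluorescence score within five deviations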;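 also: score derived from kinetic fluorescence span divided by baseline fluorescence per well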
TMEM16A act = TMEM16A chloride channel activators or potentiators, primary screen, cell-based, HTS; AID 623877, 2012; B-score at 10 µM; HEK293 TMEM16A/YFP-H148Q/I152L, iodide quench fluorescence; hits give low values; 340,000 compounds, 0.3% hits;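 active = fluorescence-ratio B-score plate-corrected deviation score at least 3 library SD below zero, with starting fluorescence score within 5 deviations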;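 also: channel opened by trigger with iodide after compound preincubation; score built on the fluorescence ratio of max minus min over baseline; more negative score means more quench and so TMEM16A activation or potentiation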
TMEM16A reconf = TMEM16A chloride channel inhibitors, confirmation, cell-based, re-confirmation; shares compounds with TMEM16A inh; 2,300 compounds, 39% hits; HEK293 TMEM16A/YFP-H148Q, iodide quench fluorescence; ionomycin added to raise cell calcium; inhibition, % at 10 µM;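 active = mean duplicate percent inhibition, scaled so buffer wells are 0 and the reference blocker 100, over three buffer SD above buffer mean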
TMEM16A Ca cntr = calcium mobilization in TMEM16A/YFP HEK293 cells, confirmation, counter-screen for TMEM16A inhibitor project. shares compounds with TMEM16A inh. Fluo4 calcium mobilization. calcium response (% of ionomycin), % at 10 µM. 2,300 compounds, 2% hits. AID 652231, 2013;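 active = duplicate-averaged calcium signal over 20% of the ionomycin maximum, relative to buffer baseline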;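 also: each well's signal is peak minus trough fluorescence divided by its pre-addition baseline; 0% = buffer wells and 100% = ionomycin wells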
Parental YFP cnt = iodide YFP quench changes in parental YFP-HEK293, counter-screen for TMEM16A inhibitor project, cell-based; YFP ratio F(max-min)/F0 at 10 µM; shares compounds with TMEM16A inh; 2,300 tested, under 10 active; ionomycin;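 active = yellow fluorescent protein signal ratio exceeding the buffer control mean by over 5 SD of those controls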;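 also: ratio is mean of duplicate wells from kinetic YFP trace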
ClC-1 inh = ClC-1 chloride channel inhibition, selectivity assay for TMEM16A inhibitor project, cell-based, voltage-dependent ClC-1; shares compounds with TMEM16A inh; CHO ClC-1-YFP, iodide influx fluorescence quench; iodide control reads 0, buffer control 100; ratio percent, % at 10 µM; 2,300 tested, under 10 active;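 active = duplicate-mean ratio percent above the mean of iodide-only control wells, which defines zero, plus 5 of their SD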;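 also: higher percent means stronger block of ClC-1 iodide influx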
* marks the source's active call; other numbers are inactive results; i = inactive; / = not tested or not shown.

SMILES	DAGLB inh	ABCB6 inh MLPCN	iPSC survival up	TMEM16A inh	TMEM16A act	TMEM16A reconf	TMEM16A Ca cntr	Parental YFP cnt	ClC-1 inh
CC(=O)Nc1ccc(N/C(N)=N/c2nc(C)cc(C)n2)cc1	-1.1	96.0	-0.9	i	i	/	/	/	/
CCCOC(=O)c1ccc(NC(=O)CSC2=Nc3ccccc3C3CC=NN23)cc1 (stereo unspecified)	-4.6	106.0	-1.5	100*	i	i	i	-1.03	-8.0
COCCNC(=O)c1ccc2c(=O)n(Cc3ccco3)c(SCC(=O)Nc3ccc(OC)cc3OC)nc2c1	-0.7	92.0	-0.6	i	i	/	/	/	/
Cc1cc(O)c(C=Nc2ccc(N3CCOCC3)cc2)c(C)c1Cl	0.9	103.0	-0.4	i	i	/	/	/	/
Cc1ccc(NC(=O)C(=O)Nc2ccc(C)cn2)nc1	1.1	103.0	0.0	i	i	/	/	/	/
NS(=O)(=O)c1ccc(NS(=O)(=O)c2ccc(C3CNC(=O)C3)cc2)cc1 (stereo unspecified)	-4.6	98.0	-0.3	i	i	/	/	/	/
CC(c1ccco1)N(C(=O)CSc1ccc(Br)cc1)c1ccccn1 (stereo unspecified)	-5.2	92.0	-1.1	100*	i	17.5%*	i	-1.25	-13.5
O=C(CCc1ccc(S(=O)(=O)NCCc2ccccc2)cc1)N1CCN(Cc2ccc3c(c2)OCO3)CC1	1.3	95.0	3.0	25*	i	i	i	-0.818	-3.0
C[C@H](CO)N1C[C@H](C)[C@@H](CN(C)C(=O)Nc2ccc(F)cc2)OCc2cnnn2CCCC1=O	1.8	100.0	0.8	/	/	/	/	/	/
Cc1ccc2[nH]c3c(NCc4ccco4)ncnc3c2c1	-5.6	98.0	4.1	25*	i	22.0%*	i	-1.13	-20.0
COc1cc(/C=N/NC(=O)C23CC4CC(CC(C4)C2)C3)cc(Br)c1O	1.2	97.0	-0.8	i	i	/	/	/	/
O=c1onc(-c2ccccc2)n1-c1cc(Cl)cc(Cl)c1	/	92.0	0.2	i	i	/	/	/	/
O=C(Nc1ccccc1C(=O)O)c1cc(S(=O)(=O)Nc2cccc(F)c2)ccc1Cl	7.8	100.0	0.0	i	i	/	/	/	/
COc1cccc(CN(C)C(=O)CCNC(=O)c2ccco2)c1	0.9	100.0	3.1	/	i	/	/	/	/
O=C(Nc1cccc(S(=O)(=O)N2CCCCC2)c1)c1ccc(OCC2CCCO2)cc1 (stereo unspecified)	0.6	96.0	-0.7	25*	i	i	i	-1.03	-14.0
CCOc1ccc(N2C(=O)CC(NCC#N)C2=O)cc1 (stereo unspecified)	-1.2	94.0	-0.2	25*	i	i	i	-1.12	-5.0
O=C(NCC1(N2CCOCC2)CCCCC1)c1ccc(Cl)c(S(=O)(=O)NCc2ccco2)c1	0.5	86.0	-0.3	100*	i	i	i	-1.03	-7.0
COc1ccc(-c2c(-c3ccc(O)cc3O)n[nH]c2C(F)(F)F)cc1	-0.3	90.0	-0.4	i	i	/	/	/	/
Cc1ccc(-c2nc3ccc(C(=O)O)cc3nc2-c2ccc(C)cc2)cc1	1.0	101.0	-1.2	25*	i	i	i	-1.12	-17.5
COc1cccc(COC(=O)C2CCN(S(=O)(=O)c3ccc(C)cc3C)CC2)c1OC	-11.7	91.0	1.2	100*	i	34.0%*	i	-1.08	-7.0
COc1ccc(NC(=O)COc2cc(C)cc(C)c2)cc1S(=O)(=O)N1CCCCC1	-8.8	87.0	-0.4	25*	i	i	i	-0.888	-20.0
O=[N+]([O-])c1ccc(-c2nnc(-c3ccccc3)c(N3CCOCC3)n2)cc1	0.7	98.0	-1.2	i	i	i	i	-1.19	-14.0
Nc1nc(CN2CCN(c3ccccc3)CC2)nc(Nc2ccc(Cl)cc2)n1	4.8	89.0	-1.7	25*	i	i	i	-1.13	-2.0
Cc1ccc2nc(-c3ccc(C#N)cc3)c(Cc3cccc(Cl)c3)n2c1	/	89.0	2.2	/	/	/	/	/	/
N#Cc1c(-c2cccc(Br)c2)cc(-c2cccnc2)nc1N	-2.2	113.0	0.3	25*	i	25.0%*	i	-0.994	-9.0
SMILES	DAGLB inh	ABCB6 inh MLPCN	iPSC survival up	TMEM16A inh	TMEM16A act	TMEM16A reconf	TMEM16A Ca cntr	Parental YFP cnt	ClC-1 inh
O=Cc1cn(-c2ccccc2)nc1-c1cc2c(ccc3ccccc32)oc1=O	-3.9	96.0	-0.3	25*	i	i	i	-0.951	-8.5
O=C(NCCSCc1ccco1)Nc1cc(Cl)cc(Cl)c1	-13.5	99.0	-0.1	100*	i	33.5%*	i	-0.963	-20.5
Cc1nnc(N2C(=O)C(O)=C(C(=O)c3ccco3)C2c2cccc3ccccc23)s1 (stereo unspecified)	3.9	99.0	-0.2	i	i	/	/	/	/
Cc1cc(C)cc(NC(=O)N2CCN(Cc3ccc4c(c3)OCO4)CC2)c1	-0.5	100.0	-0.1	i	i	/	/	/	/
CC(C)(Oc1ccc(Cl)cc1)C(=O)NCCN1C(=O)S/C(=C/c2cccnc2)C1=O	1.1	90.0	0.7	i	i	/	/	/	/
COc1ccccc1-c1nnc(SCC(=O)Nc2nc(-c3ccccc3)cs2)n1C	-5.8	82.0	-0.9	100*	i	18.0%*	i	-0.795	3.0
COc1ccc(C(=O)NCCS(=O)(=O)NCc2cccnc2)cc1	3.4	96.0	0.3	i	i	/	/	/	/
O=S1(=O)CC(N2CCSCC2)CN1Cc1cn(Cc2ccccc2)nn1 (stereo unspecified)	/	96.0	-0.4	/	/	/	/	/	/
Clc1ccc(CSc2nccn2Cc2ccccc2)cc1	-3.8	98.0	-1.5	100*	i	44.0%*	i	-0.84	-5.0
CCOC(=O)N1CCN(c2ccc(C(=O)c3ccccc3)cc2F)CC1	-7.3	86.0	1.3	100*	i	23.0%*	i	-1.11	-9.0

Source: PubChem BioAssay (several laboratories)
